Source: PubChem BioAssay (NCATS)
Values joined by “and” are separate entries in the source; they are usually repeats but may differ in a detail not shown here. Equal entries are not always repeated. Inconclusive results are not listed. Active and inactive are the calls of the source. Unless noted, calls come from the whole dose curve; as a rule, active = well fitted curve in the direction sought with a large enough effect; inconclusive = small, poorly fitted or top-dose-only effect, or another doubt; inactive = no such curve, though single readings can be large; an effect the other way counts as inactive or inconclusive.

Columns and labels:
[1] = AP1 Signaling Pathway (AID 357; active = well fitted curve in either direction with a large enough effect, not every such curve was filed as active;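 note: ME-180 reporter cells stimulated with EGF at its EC50 level; % is set by controls: 0 for no effect and ±100 for the full control effect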)
Procedure, shortened: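 In this screen, ME-180 cells in Opti-MEM with 0.5% dialyzed FBS received EC50 EGF and compound titrations for 5 h. AP-1 reporter beta-lactamase was detected via CCF4 ratio, giving AC50 for positive and negative modulators.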

[2] = Stat Signaling Pathway (AID 446; active = well fitted curve in either direction with a large enough effect, not every such curve was filed as active;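 note: ME-180 cervical cancer cells given 40 pM IL-6 alongside compound; SIE-controlled beta-lactamase reporter measured as 460/530 nm FRET emission ratio; % is set by controls: 0 for no effect and ±100 for the full control effect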)
Procedure, shortened: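 Compound effects on IL-6-induced STAT reporter activity were measured in ME-180 cells. After overnight culture, cells were co-treated with 40 pM IL-6 for 5 hrs before beta-lactamase substrate loading at room temperature.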

[3] = target: Glucocorticoid receptor (Homo sapiens) (UniProt P04150); assay: GR-EFC Redistribution (AID 451; calls by dose curve; note: potency is the fitted concentration of half-maximal effect); settings: CHO-K1 GR-EFC translocation, beta-gal luminescence, 2 h
Glucocorticoid receptor (Homo sapiens), sequence (P04150 whole entry, looked up, the tested form may be a part): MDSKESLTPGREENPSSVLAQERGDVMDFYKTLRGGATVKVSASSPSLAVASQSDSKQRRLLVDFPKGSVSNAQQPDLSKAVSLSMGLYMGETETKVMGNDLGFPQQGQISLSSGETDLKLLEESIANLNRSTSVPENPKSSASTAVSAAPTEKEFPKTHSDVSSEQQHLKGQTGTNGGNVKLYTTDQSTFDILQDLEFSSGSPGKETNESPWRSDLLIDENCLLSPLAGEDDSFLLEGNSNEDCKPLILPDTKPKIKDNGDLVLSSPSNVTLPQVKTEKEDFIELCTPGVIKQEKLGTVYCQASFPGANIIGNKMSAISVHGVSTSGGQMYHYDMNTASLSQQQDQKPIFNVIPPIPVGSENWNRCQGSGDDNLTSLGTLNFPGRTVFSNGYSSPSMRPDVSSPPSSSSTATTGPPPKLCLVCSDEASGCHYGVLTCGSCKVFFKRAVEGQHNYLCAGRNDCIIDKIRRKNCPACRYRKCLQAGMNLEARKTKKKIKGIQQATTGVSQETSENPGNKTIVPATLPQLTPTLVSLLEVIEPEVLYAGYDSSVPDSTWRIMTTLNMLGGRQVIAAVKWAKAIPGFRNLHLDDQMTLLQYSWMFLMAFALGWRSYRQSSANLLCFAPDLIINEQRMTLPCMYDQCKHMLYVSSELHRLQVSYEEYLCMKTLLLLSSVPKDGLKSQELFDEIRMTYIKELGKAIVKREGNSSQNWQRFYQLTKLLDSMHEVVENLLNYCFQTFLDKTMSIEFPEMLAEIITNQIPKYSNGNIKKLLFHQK
Procedure, shortened: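 CHO-K1 cells stably expressing nuclear-localized β-gal enzyme acceptor and GR fused C-terminally to the enzyme donor fragment; ligand-driven nuclear translocation restores β-gal by complementation. Compounds titrated up to 46 uM final, 2 h at 37 °C; luminescence read.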

[4] = target: Mitogen-activated protein kinase 10 (Mus musculus) (UniProt Q61831); assay: JNK3 AlphaScreen Assay (AID 530; active = well fitted curve in either direction with a large enough effect, not every such curve was filed as active;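 note: kinase came from lysate of stimulated human HepG2 cells; signal reports phosphorylation of biotinylated GST-cJun 1-79 at Ser73 with 10 µM ATP; % is set by controls: 0 for no effect and ±100 for the full control effect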)
Procedure, shortened: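 Biotinylated GST-cJun(1-79) served as substrate for JNK3 in HepG2 lysates stimulated with IL-1beta and TNF-alpha. ATP was 10 uM final, pH 7.6. Ser73 phosphorylation was quantified by AlphaScreen (680 nm excitation).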

[5] = target: 3',5'-cyclic-AMP phosphodiesterase 4B (Homo sapiens) (UniProt Q07343); assay: qHTS Assay for Inhibitors of PDE-IV (AID 607; active = well fitted activation curve with a large enough effect in the main read-out, with a control signal flat, not every such curve was filed as active; note: % of control where 0% means no effect)
3',5'-cyclic-AMP phosphodiesterase 4B (Homo sapiens), sequence (Q07343 whole entry, looked up): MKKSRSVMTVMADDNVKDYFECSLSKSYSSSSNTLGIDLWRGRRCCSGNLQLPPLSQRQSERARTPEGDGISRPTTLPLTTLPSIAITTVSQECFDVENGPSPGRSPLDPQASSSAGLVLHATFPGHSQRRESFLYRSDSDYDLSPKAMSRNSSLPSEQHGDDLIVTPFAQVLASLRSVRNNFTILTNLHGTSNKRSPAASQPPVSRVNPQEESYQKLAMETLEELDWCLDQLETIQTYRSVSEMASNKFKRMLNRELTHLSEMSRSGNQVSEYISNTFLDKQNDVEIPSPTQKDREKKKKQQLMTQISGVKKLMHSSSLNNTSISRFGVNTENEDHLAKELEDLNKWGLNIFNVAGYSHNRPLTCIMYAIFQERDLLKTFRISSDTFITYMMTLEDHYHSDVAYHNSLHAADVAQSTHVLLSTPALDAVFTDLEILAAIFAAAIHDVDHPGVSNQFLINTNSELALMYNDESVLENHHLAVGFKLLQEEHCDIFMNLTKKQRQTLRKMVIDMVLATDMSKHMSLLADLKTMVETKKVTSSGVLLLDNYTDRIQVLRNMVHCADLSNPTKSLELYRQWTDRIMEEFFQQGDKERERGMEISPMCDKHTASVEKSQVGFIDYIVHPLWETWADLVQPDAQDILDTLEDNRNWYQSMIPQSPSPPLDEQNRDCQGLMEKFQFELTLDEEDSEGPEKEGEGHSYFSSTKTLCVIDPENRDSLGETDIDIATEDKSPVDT
Procedure, shortened: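 ACTOne HEK293 cells carry a modified cAMP-gated CNG channel and express endogenous PDE4; plated 1000 cells/well, compounds up to 22.9 uM final. Membrane-potential dye fluorescence (ex 535/em 590) was read; parental cells received 10 uM forskolin + 100 uM RO 20-1724.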

[6] = qHTS Assay for Lipid Storage Modulators (AID 1519; calls by dose curve); settings: Drosophila S3 cells, BODIPY lipid droplet/cell ratio, laser cytometry, cells loaded with oleic acid
Procedure, shortened: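 Cells seeded at 5,000 per well were treated with compounds over a concentration series and loaded with oleic acid (400 uM, as added). Lipid droplet fluorescence (488 nm excitation, 500-530 nm channel) was read by laser-scanning cytometry and normalized to 20 uM Triacsin C.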

[7] = target: ATP-dependent 6-phosphofructokinase (Trypanosoma brucei brucei) (UniProt O15648); assay: qHTS Assay to Find Inhibitors of T. brucei phosphofructokinase: hit validation (AID 492961);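 note: luminescence reports ADP formed as PFK phosphorylates fructose-6-phosphate with ATP; % is set by controls: 0 for no effect and ±100 for the full control effect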
ATP-dependent 6-phosphofructokinase (Trypanosoma brucei brucei), sequence (O15648 whole entry, looked up): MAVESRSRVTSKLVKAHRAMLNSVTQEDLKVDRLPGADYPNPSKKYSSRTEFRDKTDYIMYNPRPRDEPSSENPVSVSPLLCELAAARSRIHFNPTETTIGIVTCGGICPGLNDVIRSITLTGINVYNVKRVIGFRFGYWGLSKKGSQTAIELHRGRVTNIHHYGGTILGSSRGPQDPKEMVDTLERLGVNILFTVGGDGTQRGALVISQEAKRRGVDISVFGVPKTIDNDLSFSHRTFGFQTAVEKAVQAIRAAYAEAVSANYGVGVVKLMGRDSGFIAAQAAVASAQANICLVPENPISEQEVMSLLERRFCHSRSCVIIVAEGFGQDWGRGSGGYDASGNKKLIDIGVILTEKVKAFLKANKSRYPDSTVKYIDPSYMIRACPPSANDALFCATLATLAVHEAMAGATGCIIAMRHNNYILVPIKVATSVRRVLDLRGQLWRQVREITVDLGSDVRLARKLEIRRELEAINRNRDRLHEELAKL
Procedure, shortened: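 Percent activity derived from corrected luminescence, normalized between 0x and 1x enzyme controls, then fitted to concentration-response curves. Conditions: 1.25 nM PFK, 0.1 mM ATP, 0.5 mM F6P, 45 min RT.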

[8] = target: Ubiquitin carboxyl-terminal hydrolase 1 (Homo sapiens) (UniProt O94782); assay: Inhibitors of USP1/UAF1: Pilot qHTS (AID 504865);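 note: rhodamine fluorescence freed from ubiquitin-rhodamine substrate followed over time; top concentration of the series differs between compounds; % is set by controls: 0 for no effect and ±100 for the full control effect; nearly all actives have a fitted effect of over 35% in size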
Ubiquitin carboxyl-terminal hydrolase 1 (Homo sapiens), sequence (O94782 whole entry, looked up): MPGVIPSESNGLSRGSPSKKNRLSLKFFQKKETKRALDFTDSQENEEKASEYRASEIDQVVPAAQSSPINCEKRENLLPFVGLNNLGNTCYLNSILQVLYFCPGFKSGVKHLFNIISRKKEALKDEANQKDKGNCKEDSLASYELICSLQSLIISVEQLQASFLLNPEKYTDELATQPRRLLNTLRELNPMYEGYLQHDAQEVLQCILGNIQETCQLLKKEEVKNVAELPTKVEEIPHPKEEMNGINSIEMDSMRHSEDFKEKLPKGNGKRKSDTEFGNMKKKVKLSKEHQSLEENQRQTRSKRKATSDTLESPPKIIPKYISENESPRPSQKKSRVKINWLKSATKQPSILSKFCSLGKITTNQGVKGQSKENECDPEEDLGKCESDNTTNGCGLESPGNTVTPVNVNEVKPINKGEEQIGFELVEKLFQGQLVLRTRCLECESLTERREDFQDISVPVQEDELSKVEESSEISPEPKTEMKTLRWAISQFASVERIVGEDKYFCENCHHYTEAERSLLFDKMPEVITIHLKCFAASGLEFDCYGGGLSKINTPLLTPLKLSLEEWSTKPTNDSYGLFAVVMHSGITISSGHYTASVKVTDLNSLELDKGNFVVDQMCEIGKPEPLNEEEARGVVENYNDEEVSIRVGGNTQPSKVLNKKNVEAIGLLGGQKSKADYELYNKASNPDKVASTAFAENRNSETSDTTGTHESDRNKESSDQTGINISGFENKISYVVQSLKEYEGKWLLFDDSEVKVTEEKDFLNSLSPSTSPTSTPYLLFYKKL
Procedure, shortened: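 1nM USP1/UAF1 + cpd, 15 min RT; start w/ Ub-Rho 150nM final; kinetic FL 480/540 nm, 6 reads q60 s. Buffer 50mM HEPES pH 7.8, 0.5mM EDTA, 1mM TCEP, 0.01% Tween-20, 0.1 mg/ml BSA.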

[9] = target: Luciferin 4-monooxygenase (Photinus pyralis) (UniProt P08659); assay: Biochemical firefly luciferase enzyme assay for NPC (AID 624030);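 note: purified P. pyralis luciferase at 10 nM with luciferin and ATP substrate; 0% = DMSO and -100% = full luciferase inhibition by PTC124 control; nearly all actives have a fitted effect of over 70% in size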
Luciferin 4-monooxygenase (Photinus pyralis), sequence (P08659 whole entry, looked up): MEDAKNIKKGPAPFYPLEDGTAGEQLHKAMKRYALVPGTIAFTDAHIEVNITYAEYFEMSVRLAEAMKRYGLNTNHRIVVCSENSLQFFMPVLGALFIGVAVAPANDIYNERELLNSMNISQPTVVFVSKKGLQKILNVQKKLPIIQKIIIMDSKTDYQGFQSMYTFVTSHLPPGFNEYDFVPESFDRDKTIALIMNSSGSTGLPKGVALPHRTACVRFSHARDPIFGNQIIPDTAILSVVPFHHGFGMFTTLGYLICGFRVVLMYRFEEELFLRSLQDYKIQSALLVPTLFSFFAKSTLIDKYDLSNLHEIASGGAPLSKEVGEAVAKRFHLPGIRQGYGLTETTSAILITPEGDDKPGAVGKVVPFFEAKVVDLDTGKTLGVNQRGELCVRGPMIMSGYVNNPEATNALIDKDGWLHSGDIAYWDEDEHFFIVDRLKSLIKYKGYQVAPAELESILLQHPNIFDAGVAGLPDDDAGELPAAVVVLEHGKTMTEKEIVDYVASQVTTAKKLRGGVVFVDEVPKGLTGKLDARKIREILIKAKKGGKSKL
Procedure, shortened: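 Counter-screen for direct inhibition of the luciferase enzyme by approved-drug library compounds, run at 10 nM enzyme in 50 mM Tris acetate (final). Luminescence was read within 5 min of enzyme-buffer addition and normalized to PTC124 versus DMSO (0%).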

[10] = S16 Schwann cell PMP22 intronic element firefly luciferase assay (AID 624032);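 note: plate controls were DMSO for no effect and PTC124 positive control mean for full effect; nearly all actives have a fitted effect of over 30% in size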
Procedure, shortened: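 Rat S16 Schwann cells stably carrying a PMP22 intronic element-driven Fluc reporter were seeded overnight, then exposed to compounds for 24 h at 37 °C. Luminescence was normalized to PTC124 (positive control) and DMSO (0% activity).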

[11] = qHTS profiling for inhibitors of Plasmodium falciparum proliferation (AID 504749);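 note: 0% = DMSO vehicle and full inhibition = artemisinin control; nearly all actives have a fitted effect of over 60% in size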; settings: P. falciparum in erythrocytes, SYBR Green DNA, 72 h, at 12.8 µM (top of the series)
Procedure, shortened: (§1)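 Fluorescence of SYBR Green-bound parasite DNA, read at 485/535 nm, served as the growth measure. Infected erythrocytes were cultured with compound 72 h; artemisinin (0.29 uM) and DMSO wells defined the normalization range.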

AS120 = assay: as above; settings: P. falciparum in erythrocytes, SYBR Green DNA, 72 h; series mostly up to 12.8 µM
Procedure, shortened: as §1

C2A = assay: as above; settings: P. falciparum in erythrocytes, SYBR Green DNA, 72 h; series mostly up to 12.8 µM
Procedure, shortened: as §1

CP238 = assay: as above; settings: P. falciparum in erythrocytes, SYBR Green DNA, 72 h; series mostly up to 12.8 µM
Procedure, shortened: as §1

CP250 = assay: as above; settings: P. falciparum in erythrocytes, SYBR Green DNA, 72 h; series mostly up to 12.8 µM
Procedure, shortened: as §1

CP252 = assay: as above; settings: P. falciparum in erythrocytes, SYBR Green DNA, 72 h; series mostly up to 12.8 µM
Procedure, shortened: as §1

HB3 = assay: as above; settings: P. falciparum in erythrocytes, SYBR Green DNA, 72 h; series mostly up to 12.8 µM
Procedure, shortened: as §1

SC27B = assay: as above; settings: P. falciparum in erythrocytes, SYBR Green DNA, 72 h; series mostly up to 12.8 µM
Procedure, shortened: as §1

[12] = target: Glucocorticoid receptor (Homo sapiens) (UniProt P04150); assay: GR-GFP Redistribution (AID 450;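 active = compounds whose dose series gives a full or clear partial fitted curve of increased nuclear translocation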; note: potency is the fitted concentration of half-maximal effect); settings: U2OS GR-GFP nuclear translocation, laser cytometry, 2 h
[13] = NFAT Signaling Pathway (AID 444; active = well fitted curve in either direction with a large enough effect, not every such curve was filed as active); settings: Jurkat NFAT-bla M1, carbachol, beta-lactamase ratio, 5 h
Procedure, shortened: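 Jurkat cells carrying an NFAT-driven β-lactamase reporter and co-transfected muscarinic M1 receptor were treated with compound plus carbachol (1 uM final, an EC50 level) for 5 h at 37 °C. CCF4 loading followed for 1 h at RT; 460/530 nm ratio gave %activity.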

[14] = measured here: cell count channel max response
[15] = measured here: lipid channel max response

CC(=O)N(C[C@@H](C)C(=O)O)c1c(I)cc(I)c(N)c1I
2.03%: max response [6, 14]
inactive: outcome [1] | outcome [2] | Potency [3] > 20.6 µM | Potency [4] | outcome [5] | activity change, negative = inhibition ([6]; at 25.7 µM (top of the series)) 0.163% | outcome [7] | Potency [8] | Potency [9] | Potency [10] | activity, negative = inhibition ([11]; parasite line A) 4.38% | activity, negative = inhibition ([11]; parasite line B) 4.5% | Potency (AS120) | Potency (C2A) | Potency (CP238) | Potency (CP250) | Potency (CP252) | Potency (HB3) | Potency (SC27B)
3.33%: max response [6, 15]

CN1CCC2(CC1)CCN(C(=O)c1ccncc1)CC2
10.6%: max response [6, 14]
6.89%: max response [6, 15]
inactive: outcome [1] | outcome [2] | Potency [3] > 46 µM | Potency [4] | outcome [5] | activity change, negative = inhibition ([6]; at 57.5 µM (top of the series)) -3.65%

c1ccc2c(c1)CCCc1cc(NCCN3CCOCC3)nnc1-2
-2.33%: max response [6, 15]
0.476%: max response [6, 14]
inactive: outcome [1] | outcome [2] | Potency [12] > 20.6 µM | Potency [3] > 20.6 µM | outcome [5] | activity change, negative = inhibition ([6]; at 25.7 µM (top of the series)) -1.57% | Potency [8]

C#C[C@@]1(OC(C)=O)CC[C@@H]2[C@@H]3CCC4=C[C@@H](OC(C)=O)CC[C@H]4[C@H]3CC[C@]21C
-9.18%: max response [6, 14] | max response [6, 15]
inactive: outcome [1] | outcome [2] | Potency [12] > 20.6 µM | Potency [3] > 20.6 µM | Potency [4] | activity change, negative = inhibition ([6]; at 25.7 µM (top of the series)) -2.38% | Potency [8]

CC(=O)O[C@@H]1C(=O)[C@@]2(C)[C@H](O)C[C@H]3OC[C@]3(OC(C)=O)[C@@H]2[C@H](OC(=O)c2ccccc2)[C@@]2(O)C[C@H](OC(=O)[C@@H](O)[C@@H](NC(=O)c3ccccc3)c3ccccc3)C(C)=C1C2(C)C (stereo in doubt)
-13.6%: max response [6, 15]
-5.62%: max response [6, 14]
inactive: outcome [1] | activity change, negative = inhibition ([13]; at 17.2 µM (top of the series)) 6.42% | activity change, negative = inhibition ([13]; at 38 µM (top of the series)) 6.57% | outcome [2] | Potency [12] > 46 µM and > 20.6 µM | Potency [4] | outcome [5] | activity change, negative = inhibition ([6]; at 25.7 µM (top of the series)) -8.68%

CCOC(=O)O[C@]1(C(=O)COC(=O)CC)CC[C@@H]2[C@@H]3CCC4=CC(=O)C=C[C@@]4(C)[C@H]3[C@H](O)C[C@]21C
-11.8%: max response [6, 15]
active: Potency [12] 0.00356 µM
inactive: outcome [1] | outcome [2] | Potency [4] | outcome [5] | activity change, negative = inhibition ([6]; at 25.7 µM (top of the series)) -3.74% | outcome [7] | Potency [8] | Potency [9] | Potency [10] | activity, negative = inhibition ([11]; parasite line A) 4.34% | activity, negative = inhibition ([11]; parasite line B) 0.379% | Potency (AS120) | Potency (C2A) | Potency (CP238) | Potency (CP250) | Potency (CP252) | Potency (HB3) | Potency (SC27B)
-6.91%: max response [6, 14]

CS(=O)(=O)Nc1cccc(-c2nc(Nc3ccccc3)c3ccccc3n2)c1
-5.28%: max response [6, 14]
inactive: outcome [1] | Potency [12] > 46 µM | Potency [3] > 46 µM | Potency [4] | activity change, negative = inhibition ([6]; at 57.5 µM (top of the series)) 7.97%
2.43%: max response [6, 15]
